# Assay outcomes from PubChem.
# An excerpt weighted towards active compounds, which were near 4.6% of everything screened.
# D1 ag: human D1 receptor agonism; P21728; HEK293 T-REx D1 cells, calcium flux, agonist mode; activation, % at 2 µM; 360,000 tested, 1% active; further: 0% is about no effect
#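 Inducible HEK293 T-REx D1 cells, force-coupled to calcium signalling, were plated at 4000 cells/well with tetracycline and held overnight at 30 C. After no-wash calcium dye loading, compound-evoked calcium rise over 180 s flagged agonists.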
# TRHR agonist: agonists of human TRH receptor. TRHR cells, calcium flux fluo-8, FDSS agonist mode. activation, % at 2 µM. 360,000 tested, 0.18% active; further: 0% is about no effect
# Target sequence (P34981 whole entry, looked up): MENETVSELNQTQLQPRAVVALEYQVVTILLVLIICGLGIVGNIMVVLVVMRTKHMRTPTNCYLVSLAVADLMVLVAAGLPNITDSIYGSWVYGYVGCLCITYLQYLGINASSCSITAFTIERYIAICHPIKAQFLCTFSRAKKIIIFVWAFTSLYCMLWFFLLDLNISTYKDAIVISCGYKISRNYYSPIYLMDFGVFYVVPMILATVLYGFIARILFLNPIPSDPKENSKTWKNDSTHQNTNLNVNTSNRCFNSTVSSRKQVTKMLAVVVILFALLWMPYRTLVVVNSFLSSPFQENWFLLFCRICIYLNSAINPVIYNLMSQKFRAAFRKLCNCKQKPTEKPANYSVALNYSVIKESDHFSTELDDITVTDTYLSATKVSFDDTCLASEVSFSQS
#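 TRHR-expressing cells, plated overnight in medium with 10% serum, were loaded with fluo-8 calcium dye at room temperature. After a 10 s baseline, library compound was pin-added and calcium release was recorded kinetically (ex 480/em 530) as agonist response.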
# D1 potentiator: enhances dopamine response at the human D1 receptor; AID 504651; 360,000 tested, 0.036% active; potentiation, % at 10 µM; P21728; HEK293 TREx D1 cells, calcium flux, dopamine EC20 potentiation; in the data active means potentiation above about 30%; further: 0% is about no effect
# D1 antag: antagonists of human D1 dopamine receptor; activity change, negative = inhibition, % at 10 µM; HEK293 TREx D1 cells, calcium flux, dopamine EC80; hits give low values; P21728; AID 504652; 360,000 tested, 3.2% active; in the data active means activity change below about -30%; further: on the % scale 0 is the no-effect control and ±100 the full control effect
#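 Tetracycline-induced HEK293 Trex D1 cells, force-coupled to calcium, dye-loaded; compounds added and read 180 s, then EC80 dopamine added and calcium flux tracked kinetically another 180 s.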
# TRHR PAM: allosteric enhancers of human TRH receptor; AID 493056; 360,000 tested, 0.66% active; enhancement, % at 2 µM; TRHR cells, fluo-8 calcium fluorescence, EC20 TRH enhancement; in the data active means enhancement above about 30%; further: 0% is about no effect
#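 Enhancer read-out: after compound pinning and an initial kinetic agonist-mode read, an EC20 of TRH (10 nM final) was injected and fluo-8 calcium signal (Ex 480/Em 530) followed at 1 s/cycle for 100 cycles in TRHR-expressing cells.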
# Active calls of the source: *; nt = not tested or not shown. Unless noted, no stated cut-off is given here; in the data, active means activation above about 30%; inactive means the rest.
SMILES,D1 ag,TRHR agonist,D1 potentiator,D1 antag,TRHR PAM
CC(C)(C)c1ccc(C(=O)NCCOc2ccccc2F)cc1,1,1,-3,8,-12
CC(C)(C)C(=O)Nc1sc2c(c1C#N)CCN(Cc1ccccc1)C2,33*,11,6,3,0
Cc1ccc(C(=O)N/N=C/c2cccc(OC(=O)/C=C/c3ccco3)c2)cn1,0,0,-6,-17,-7
COc1cc(NC(=O)CN(C)C2CCCCC2)c(C)cc1[N+](=O)[O-],0,-1,-11,-74*,-3
COc1ccc(Cl)cc1NC(=O)CN1C(=O)CSc2ccc(S(=O)(=O)N3CCCC3)cc21,15,-2,-4,-5,9
COC(=O)c1cc2oc3ccccc3c2n1Cc1nc(-c2ccc(Cl)cc2)oc1C,1,0,-1,8,3
CNC(=O)Nc1ccc2snnc2c1,8,-1,nt,0,16
CC(C)(C)C(=O)COC(=O)CNC(=O)c1ccc(Oc2ccccc2)cc1,159*,0,7,-49*,-3
COc1ccc(CNc2nc(-c3ccco3)nn2C(=O)c2ccccc2C)cc1,4,1,-2,-36*,3
Cc1ccc2c(c1)-c1onc(C(=O)N(C)c3cccc(C(F)(F)F)c3)c1CO2,1,-1,-1,3,5
O=C(C1=C[C@@H](c2ccc(Br)cc2)C[C@@H](OCc2ccc(CO)cc2)O1)N1CCOCC1,2,1,0,-3,1
O=C(Nc1cc(S(=O)(=O)N2CCOCC2)ccc1O)c1ccc(NS(=O)(=O)c2ccc(Cl)s2)cc1,-1,0,-12,-68*,0
c1ccc(CN2OCC3Cn4c(nc5ccccc54)C32)cc1 (stereo unspecified),2,0,-3,33,-2
CSc1ccccc1C(=O)Nc1ccc(S(=O)(=O)NC2=NCCCCC2)cc1,0,-1,-3,23,-6
O=C(Nc1ccc(Br)cc1F)c1ccc2nc(CCc3ccccc3)oc2c1,3,0,-2,6,0
COCCCNC(=O)CCCCn1c(=O)c2ccccc2n(CC(=O)Nc2ccc(C)cc2C)c1=O,-3,1,1,-7,12
CCOc1ccc2nc(SCC(=O)Nc3nonc3C)[nH]c2c1,1,-1,-4,-35*,0
O=C(COC(=O)Cn1nc(-c2ccccc2)oc1=O)Nc1ccc(F)cc1,3,-1,-5,-34*,5
COc1ccc(S(=O)(=O)N2CCC(n3c(C)nc4cccnc43)CC2)cc1Cl,15,2,-4,-34*,-2
Cc1ccc(C)c(Cn2c(=O)n(-c3ccccc3)c(=O)c3c4c(sc32)CCCC4)c1,0,-3,2,-4,17
O=C(Nc1ccccc1)C1CC(=O)n2ncnc2N1 (stereo unspecified),3,1,6,-4,-5
CCC(=O)NC(c1ccc(Br)o1)c1cc(Cl)c2cccnc2c1O (stereo unspecified),89*,30*,4,15,4
CC(=O)Nc1ccc(N2CCN(c3ccc(F)cc3)CC2)cc1,3,0,-5,3,33*
COc1ccccc1OCCn1c(COc2cc(C)ccc2C)nc2ccccc21,10,2,-1,-11,7
COc1ccc(C2=C(C)C(N3CCC(C(=O)Nc4cc(C)ccc4C)CC3)=NS2(=O)=O)cc1,6,1,-7,-11,-2
SMILES,D1 ag,TRHR agonist,D1 potentiator,D1 antag,TRHR PAM
CCN(CC)CCOC(=O)c1ccc(NC(=O)c2cc3cccc(OC)c3oc2=O)cc1,2,1,0,5,-5
O=C(COC(=O)c1ccco1)Nc1nc2ccc([N+](=O)[O-])cc2s1,9,0,-13,-52*,-7
Cc1ccc(SCCC(=O)Nc2ccc(Br)c(C)c2)cc1,10,-1,-11,-33*,-1
CCOC(=O)c1cccc(NC(=O)c2ccc3nc(CCc4ccccc4)oc3c2)c1,17,1,-2,-15,3
CCn1cc(CN2CCc3c([nH]c4ccccc34)C2c2cccc(O)c2)c(C)n1 (stereo unspecified),2,1,-10,-8,-3
CN(C)CCCNc1cc(N2CCN(C3CCCCC3)CC2)c2noc3c2c1C(=O)c1ccccc1-3,2,0,-1,7,4
Cc1ccc(C(C)C)c(OCC(O)CN2CCc3ccccc3C2)c1 (stereo unspecified),27,1,0,-8,5
CN(C)CCN(Cc1ccco1)C(=O)c1cc2c(s1)-c1ccccc1OC2,7,0,-4,-70*,1
O=C(NCCO)C(=O)c1c(-c2ccccc2)cc2ccccn12,0,0,-3,-31*,12
CCOc1ccccc1NC(=O)Cn1c(=O)n(Cc2ccco2)c(=O)c2ccc(C(=O)NC3CCCC3)cc21,3,0,1,12,1
N#Cc1c(NC(=S)NC(=O)c2ccccc2)sc2c1CCCC2,2,0,1,18,-2
COc1cccc(/C=C/C(=O)OCC(=O)NCC2CCCO2)c1OC (stereo unspecified),5,0,5,-34*,10
CC(=O)c1cccc(NC(=O)CN(C)Cc2ccc(OC(F)F)cc2)c1,8,-1,-4,-35*,-7
c1ccc2[nH]c(CSc3nc4ccccc4o3)nc2c1,33*,0,-3,-3,8
O=C(Nc1cccc(Cl)c1N1CCOCC1)c1cc([N+](=O)[O-])ccc1N1CCOCC1,1,-2,-1,21,8
COc1ccc(CCNC(=O)c2ccc3c(c2)N(Cc2ccccc2C)C(=O)c2ccccc2S3)cc1OC,5,1,-2,-11,2
CCOC(=O)c1c(NC(=O)CSc2cn(CCNC(=O)c3c(F)cccc3F)c3ccccc23)sc2c1CCC2,-1,1,-4,7,-7
O=S(=O)(NC1CCCCC1N1CCOCC1)c1ccc(Cl)cc1 (stereo unspecified),0,15,-4,-12,-2
Cc1cc(C)c2c(=O)n(CC(=O)Nc3cccc(Cl)c3C)sc2n1,37*,4,-7,-3,-13
Cc1ccnc(NC(=O)CCC(=O)N(CC(=O)NC2CCCCC2)c2cccc(C)c2C)c1,1,0,-4,-42*,-4
NS(=O)(=O)c1ccc(CCNC(=O)COC(=O)C2CCC2)cc1,0,0,-2,5,33*
Fc1cccc(Nc2ncnc3c2cnn3-c2ccccc2)c1,3,1,-13,-13,2
O=C(CCC(=O)N(CC(=O)NC1CCCC1)C1CCCCC1)Nc1ccccn1,8,0,-7,-46*,6
CCn1cc(S(=O)(=O)c2cccc(Cl)c2)c(=O)c2cc(F)c(N3CCN(C)CC3)cc21,4,1,5,-2,22
COc1ccc(C)cc1NC(=O)C1CCN(S(=O)(=O)c2ccc3[nH]c4c(c3c2)CCCCC4)CC1,4,0,-3,-12,6
CC(NC(=O)c1ccc2c(c1)N(Cc1ccc(Cl)cc1)C(=O)c1ccccc1S2=O)c1ccccc1 (stereo unspecified),8,1,-6,-35*,-1
